Assay results taken from PubChem BioAssay (NCATS).
Records with an inconclusive call do not appear. Entries that show only a call come without a potency. Calls of active or inactive are those of the source. Calls come from the whole dose curve.

Molecular target: Nucleoprotein (Lymphocytic choriomeningitis virus (strain Armstrong)) (UniProt P09992)
Assay: qHTS for Inhibitors of the Functional Ribonucleoprotein Complex (vRNP) of Lymphocytic Choriomeningitis Arenaviruses (LCMV): LCMV Primary Screen - GLuc reporter signal (AID 1347086); note: nearly all actives have a fitted effect of over 70% in size
Conditions: LCMV minigenome vRNP cell assay, Gaussia luciferase reporter; series mostly up to 57.5 µM
Potency is the fitted concentration of half-maximal effect.

Nucleoprotein (Lymphocytic choriomeningitis virus (strain Armstrong)), sequence (P09992 whole entry, looked up): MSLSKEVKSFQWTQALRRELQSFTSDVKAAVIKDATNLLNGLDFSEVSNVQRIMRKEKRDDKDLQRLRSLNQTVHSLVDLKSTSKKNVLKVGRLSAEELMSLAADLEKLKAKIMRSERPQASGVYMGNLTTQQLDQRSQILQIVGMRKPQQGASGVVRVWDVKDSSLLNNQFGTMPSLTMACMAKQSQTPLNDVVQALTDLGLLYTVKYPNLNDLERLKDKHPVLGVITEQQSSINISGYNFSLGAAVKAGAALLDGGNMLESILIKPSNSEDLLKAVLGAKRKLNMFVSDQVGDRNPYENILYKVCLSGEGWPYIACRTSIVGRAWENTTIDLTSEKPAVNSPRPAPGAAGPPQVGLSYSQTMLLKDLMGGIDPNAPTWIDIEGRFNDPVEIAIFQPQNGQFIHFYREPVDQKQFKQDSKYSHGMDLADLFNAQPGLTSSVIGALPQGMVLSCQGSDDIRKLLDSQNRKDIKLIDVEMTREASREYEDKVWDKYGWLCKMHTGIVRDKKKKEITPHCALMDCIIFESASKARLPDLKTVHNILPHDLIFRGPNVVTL

Row | Structure (SMILES) | Potency
1 | O=C(Nc1cccc(Cl)c1)Nc1ncc(CCNc2ncnc3ccsc23)s1 | inactive
2 | C[C@@H](N)C1CCC(C(=O)Nc2ccncc2)CC1 (stereo partly drawn) | 9.68 µM (active)
3 | CN(C)C1CCN(C(=O)c2ccc(NC(=O)Nc3nc(N4CCOCC4)nc(N4CCOCC4)n3)cc2)CC1 | 0.0968 µM (active)
4 | CC(=O)N[C@@H](CCC(N)=O)C(=O)O | inactive
5 | NCCS | inactive
6 | Nc1ccccc1NC(=O)c1ccc(CNc2nccc(-c3cccnc3)n2)cc1 | inactive
7 | C=CC(=O)Nc1cccc(Oc2nc(Nc3ccc(N4CCN(C)CC4)cc3OC)ncc2Cl)c1 | inactive
8 | O=C(NC1CCNCC1)c1[nH]ncc1NC(=O)c1c(Cl)cccc1Cl | 1.93 µM (active)
9 | CCn1cc(C(=O)O)c(=O)c2cc3c(cc21)OCO3 | inactive
10 | Cc1cccc(C#Cc2ccccc2)n1 | inactive
11 | CCCOC(=O)c1ccc(O)cc1 | inactive
12 | O=C1CCCC2=C1C(c1[nH]ncc1Cl)N=C(Nc1nc3ccccc3o1)N2 (stereo not drawn) | inactive
13 | O=C(O)[C@H](Cc1c[nH]c2ccccc12)N1C(=O)c2ccccc2C1=O | inactive
14 | CC1(C)Cc2c(-c3ccccc3)c(-c3ccc(Cl)cc3)c(CC(=O)O)n2C1 | inactive
15 | CCC[C@H](NC(=O)C(C#N)=Cc1cccc(Br)n1)c1ccccc1 | inactive
16 | C[C@@H]1CN(c2c(F)c(N)c3c(=O)c(C(=O)O)cn(C4CC4)c3c2F)C[C@H](C)N1 | inactive
17 | C=CC(=O)Nc1cc2c(Nc3ccc(F)c(Cl)c3)ncnc2cc1C#CC(C)(C)N1CCN(C)CC1 | inactive
18 | CCC(C(=O)O)c1ccc(N2Cc3ccccc3C2=O)cc1 (stereo not drawn) | inactive
19 | COc1ccc2cc(CCC(C)=O)ccc2c1 | inactive
20 | COc1ncnc(NS(=O)(=O)c2ccc(N)cc2)c1OC | inactive
21 | C/C(=C1\CCOC(=O)S1)N(C=O)Cc1cnc(C)nc1N | inactive
22 | CCOC(CN1C(=O)[C@](CC(=O)Nc2ccc(C)cc2)(NC(=O)Nc2ccc(C)cc2)c2ccccc21)OCC | inactive
23 | O=C(C=Cc1ccc(/C=C/C(=O)Nc2ccc(C3=NCCN3)cc2)cc1)Nc1ccc(C2=NCCN2)cc1 | inactive
